Experiment [1] can be described thus: NCI Yeast Anticancer Drug Screen. Data for the rad50 strain (AID 155).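 Further: 0% = growth of vehicle-only cultures of the same strain.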 The note with it: S. cerevisiae rad50 strain growth inhibition, stronger effect = higher value. In outline: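 DNA repair mutant yeast, compound exposure, growth read-out; inhibition is taken relative to vehicle.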
Experiment [2] in a line: NCI Yeast Anticancer Drug Screen. Data for the mec2-1 strain (AID 157). As to conditions: S. cerevisiae mec2-1 strain, stronger effect = higher value. In outline:
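Each compound was tested on mec2-1 yeast, a strain altered in DNA damage repair or cell cycle control. Growth inhibition is reported relative to vehicle.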

Experiment [3] in a line: NCI Yeast Anticancer Drug Screen. Data for the sgs1 mgt1 strain (AID 161).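 Further: 0% = growth of cultures given vehicle only.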 The note with it: S. cerevisiae sgs1 mgt1 strain, stronger effect = higher value. The procedure, abridged:
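Genetically altered yeast, compound exposure, growth inhibition relative to vehicle.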

A short description of experiment [4]: NCI Yeast Anticancer Drug Screen. Data for the cln2 rad14 strain (AID 165).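 Further: 0% = growth equal to vehicle treated cultures.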 As to conditions: S. cerevisiae cln2 rad14 strain, stronger effect = higher value. In outline:
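Test compounds were added to cln2 rad14 yeast cultures; inhibition of growth was then determined by comparison with vehicle treatment.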

A short description of experiment [5]: NCI Yeast Anticancer Drug Screen. Data for the bub3 strain (AID 167). The note with it: S. cerevisiae bub3 mutant strain, stronger effect = higher value. In outline:
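In this screen, a yeast mutant lacking normal mitotic checkpoint function is challenged with compound. Relative growth versus vehicle gives the inhibition value.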

A short description of experiment [6]: NCI Yeast Anticancer Drug Screen. Data for the mlh1 rad18 strain (AID 175). The note with it: S. cerevisiae mlh1 rad18 strain growth inhibition, stronger effect = higher value. In outline:
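Inhibition values reflect reduced growth of mutant yeast versus vehicle-treated controls following compound exposure; the mutations affect DNA damage repair.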

A short description of experiment [7]: NCI Yeast Anticancer Drug Screen. Data for the wt2 strain (AID 169).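 Further: 0% = growth of vehicle-treated yeast cultures.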 As to conditions: S. cerevisiae wt2 strain growth inhibition, stronger effect = higher value. In outline:
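The panel's yeast strains carry defined changes in DNA repair or cell cycle genes. Each strain is grown with compound, and growth loss is scored relative to vehicle.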

Where [8] appears, read: at 5.0 µM (retest, dose inferred, filed as 0.5).
[9] abbreviates: at 50.0 µM (retest, dose inferred, filed as 5.0).

Values joined by “and” are separate entries in the source; they are usually repeats but may differ in a detail not shown here. Identical values can stand only once. The panel holds about 79,000 compounds, 15% with a hit somewhere; the sample as a whole holds those more often. More than one record can exist for a structure, and the calls need not agree. Active and inactive are the calls of the source. No stated cut-off is given here; in the data, active means growth inhibition above about 70%; inactive means the rest.

On to `CC(=O)[CH-]C(=O)c1ccccc1.CC(=O)[CH-]C(=O)c1ccccc1.C[C@]12CCC(=O)C=C1CC[C@@H]1C2CC[C@@]2(C)C1CC[C@@H]2[O-].C[C@]12CCC(=O)C=C1CC[C@@H]1C2CC[C@@]2(C)C1CC[C@@H]2[O-].Cl.[Ti+4]` (some centres not stated), for which the growth inhibition was 41% (inactive) in experiment [1] (setting [8]); 78% (active) in experiment [1] (setting [9]); 76.8% (active) in experiment [1] (at 50.0 µM); 35% (inactive) in experiment [2] (setting [8]); 84% (active) in experiment [2] (setting [9]); 70.8% (active) in experiment [2] (at 50.0 µM). Besides, the growth inhibition in experiment [3] (setting [8]) is 39% (inactive); in experiment [3] (setting [9]) it was 85% (active); in experiment [3] (at 50.0 µM) it was 78.8% (active); in experiment [4] (setting [8]), 26% (inactive); in experiment [4] (setting [9]), 48% (inactive); in experiment [4] (at 50.0 µM), 50.9% (inactive). For the same compound, the values for the growth inhibition in experiment [5] (setting [8]), in experiment [5] (setting [9]) and in experiment [5] (at 50.0 µM) were 37% (inactive), 86% (active) and 76.5% (active), respectively.

Turning to `CCC1(C2=CCCCC2)C(=O)NC(=S)NC1=O`, the growth inhibition was -101% (inactive) in experiment [1] (setting [8]); 62% (inactive) in experiment [1] (setting [9]); 8.05% (inactive) and 60.1% (inactive) in experiment [1] (at 50.0 µM); -11% (inactive) in experiment [2] (setting [8]); 76% (active) in experiment [2] (setting [9]); -3.9% (inactive) and 5.6% (inactive) in experiment [2] (at 50.0 µM). Further, the growth inhibition in experiment [3] (setting [8]) is 22% (inactive); in experiment [3] (setting [9]) it was 77% (active); in experiment [3] (at 50.0 µM), 0.6% (inactive) and 51.5% (inactive); in experiment [4] (setting [8]), -14% (inactive); in experiment [4] (setting [9]), 62% (inactive); in experiment [4] (at 50.0 µM), -32.4% (inactive) and -0.6% (inactive). For the same compound, the growth inhibition in experiment [5] (setting [8]) was 4% (inactive); in experiment [5] (setting [9]), 62% (inactive); in experiment [5] (at 50.0 µM), 6.05% (inactive) and 34.2% (inactive).

Consider `COC(COC(N)=O)C1=C(N2CC2)C(=O)C(C)=C(N2CC2)C1=O` (configuration not stated), for which the growth inhibition in experiment [1] (setting [8]) was 47% (inactive); in experiment [1] (setting [9]) it was 98% (active); in experiment [1] (at 50.0 µM), 66.1% (inactive); in experiment [2] (setting [8]) it was 39% (inactive); in experiment [2] (setting [9]), 99% (active); in experiment [2] (at 50.0 µM), 71.2% (active). For the same compound, the growth inhibition in experiment [3] (setting [8]) was 50% (inactive); in experiment [3] (setting [9]), 99% (active); in experiment [3] (at 50.0 µM), 43.3% (inactive); in experiment [4] (setting [8]), 40% (inactive); in experiment [4] (setting [9]), 98% (active); in experiment [4] (at 50.0 µM), 50.6% (inactive). Besides, the growth inhibition in experiment [5] (setting [8]) is 42% (inactive); in experiment [5] (setting [9]), 99% (active); in experiment [5] (at 50.0 µM) it was 24.9% (inactive); in experiment [6] (setting [8]) it was 76% (active); in experiment [6] (setting [9]), 97% (active).

Regarding `CC(C)=CC1CC(C)C2(CCC3(C)CC4C(C(=O)CC4(C)O)/C(C=O)=C\CC32)O1` (configuration not stated), the growth inhibition in experiment [1] (setting [8]) was 99% (active); in experiment [1] (setting [9]), 100% (active); in experiment [1] (at 50.0 µM) it was 94.5% (active); in experiment [2] (setting [8]) it was 99% (active); in experiment [2] (setting [9]) it was 100% (active); in experiment [2] (at 50.0 µM), 94.6% (active). In addition, the growth inhibition in experiment [3] (setting [8]) was 99% (active); in experiment [3] (setting [9]), 99% (active); in experiment [3] (at 50.0 µM), 95% (active); in experiment [4] (setting [8]), 99% (active); in experiment [4] (setting [9]), 99% (active); in experiment [4] (at 50.0 µM) it was 93.6% (active). In addition, the results for the growth inhibition in experiment [5] (setting [8]), in experiment [5] (setting [9]) and in experiment [5] (at 50.0 µM) were 99% (active), 100% (active) and 94.5% (active), respectively.

As for `CNC(Cc1ccccc1)c1ccc(OC)c(OC)c1` (configuration not stated), the growth inhibition in experiment [1] (setting [8]) was 69% (inactive); in experiment [1] (setting [9]), 95% (active); in experiment [1] (at 50.0 µM) it was -2.25% (inactive); in experiment [2] (setting [8]), 79% (active); in experiment [2] (setting [9]), 97% (active); in experiment [2] (at 50.0 µM), 4.05% (inactive). In addition, the growth inhibition in experiment [3] (setting [8]) was -31% (inactive); in experiment [3] (setting [9]) it was 14% (inactive); in experiment [3] (at 50.0 µM), 18.7% (inactive); in experiment [4] (setting [8]), 18% (inactive); in experiment [4] (setting [9]), 13% (inactive); in experiment [4] (at 50.0 µM), -15.6% (inactive). Moreover, the growth inhibition was 21% (inactive) in experiment [5] (setting [8]); 28% (inactive) in experiment [5] (setting [9]); 14.3% (inactive) in experiment [5] (at 50.0 µM); -20% (inactive) in experiment [7] (at 1.2 µM); -14% (inactive) in experiment [7] (at 3.7 µM); -26% (inactive) in experiment [7] (at 11.0 µM). The growth inhibition in experiment [7] (at 33.0 µM) was -13% (inactive); in experiment [7] (at 100.0 µM), -25% (inactive); in experiment [6] (setting [8]) it was 57% (inactive); in experiment [6] (setting [9]) it was 98% (active); in experiment [6] (at 50.0 µM), 7.3% (inactive).

As for `O=c1ssc(Cl)c1Cl`, the growth inhibition in experiment [1] (setting [8]) is 97% (active); in experiment [1] (setting [9]), 98% (active); in experiment [1] (at 50.0 µM), 86.5% (active); in experiment [2] (setting [8]), 96% (active); in experiment [2] (setting [9]), 100% (active); in experiment [2] (at 50.0 µM), 89.2% (active). The growth inhibition in experiment [3] (setting [8]) was 100% (active); in experiment [3] (setting [9]), 100% (active); in experiment [3] (at 50.0 µM), 89.7% (active); in experiment [4] (setting [8]), 93% (active); in experiment [4] (setting [9]), 98% (active); in experiment [4] (at 50.0 µM), 89.1% (active). Moreover, the growth inhibition in experiment [5] (setting [8]) is 99% (active); in experiment [5] (setting [9]), 100% (active); in experiment [5] (at 50.0 µM) it was 87.6% (active); in experiment [6] (setting [8]) it was 97% (active); in experiment [6] (setting [9]) it was 98% (active).

Consider `Cc1nc(Cl)c(CBr)c(Cl)n1`, for which the growth inhibition in experiment [1] (setting [8]) is 38% (inactive); in experiment [1] (setting [9]) it was 99% (active); in experiment [1] (at 50.0 µM), 67.8% (inactive); in experiment [2] (setting [8]) it was 44% (inactive); in experiment [2] (setting [9]) it was 100% (active); in experiment [2] (at 50.0 µM), 70.2% (active). The growth inhibition in experiment [3] (setting [8]) is 43% (inactive); in experiment [3] (setting [9]), 100% (active); in experiment [3] (at 50.0 µM), 32.6% (inactive); in experiment [4] (setting [8]), 40% (inactive); in experiment [4] (setting [9]), 100% (active); in experiment [4] (at 50.0 µM), 33.8% (inactive). Besides, the growth inhibition in experiment [5] (setting [8]) was 54% (inactive); in experiment [5] (setting [9]), 100% (active); in experiment [5] (at 50.0 µM), 52.5% (inactive); in experiment [6] (setting [8]), 50% (inactive); in experiment [6] (setting [9]), 99% (active).

As for `O=C(O)c1ccccc1.[Ag]`, the growth inhibition in experiment [1] (at 1.2 µM) was 95% (active); in experiment [1] (at 3.7 µM) it was 101% (active); in experiment [1] (setting [8]) it was 97% (active) and 58% (inactive); in experiment [1] (at 11.0 µM), 99% (active); in experiment [1] (at 33.0 µM) it was 99% (active); in experiment [1] (setting [9]), 99% (active) and 98% (active). In addition, the growth inhibition was 90.8% (active) and 91.2% (active) in experiment [1] (at 50.0 µM); 99% (active) in experiment [1] (at 100.0 µM); 89% (active) in experiment [2] (at 1.2 µM); 101% (active) in experiment [2] (at 3.7 µM); 95% (active) and 60% (inactive) in experiment [2] (setting [8]); 99% (active) in experiment [2] (at 11.0 µM). Further, the growth inhibition is 99% (active) in experiment [2] (at 33.0 µM); 99% (active) in experiment [2] (setting [9]); 93.2% (active) and 93% (active) in experiment [2] (at 50.0 µM); 99% (active) in experiment [2] (at 100.0 µM); 99% (active) and -5% (inactive) in experiment [3] (setting [8]); 98% (active) and 99% (active) in experiment [3] (setting [9]). Further, the growth inhibition in experiment [3] (at 50.0 µM) is 93.1% (active) and 93.5% (active); in experiment [4] (setting [8]), 36% (inactive) and 39% (inactive); in experiment [4] (setting [9]), 97% (active) and 100% (active); in experiment [4] (at 50.0 µM), 91.6% (active) and 91.4% (active); in experiment [5] (at 1.2 µM), 93% (active); in experiment [5] (at 3.7 µM) it was 101% (active). Also, the growth inhibition in experiment [5] (setting [8]) was 100% (active) and -1% (inactive); in experiment [5] (at 11.0 µM), 99% (active); in experiment [5] (at 33.0 µM) it was 99% (active); in experiment [5] (setting [9]), 98% (active) and 99% (active); in experiment [5] (at 50.0 µM), 91.5% (active); in experiment [5] (at 100.0 µM), 99% (active). Further, the growth inhibition in experiment [6] (setting [8]) is 99% (active) and 40% (inactive); in experiment [6] (setting [9]) it was 99% (active) and 100% (active); in experiment [6] (at 50.0 µM), 90.8% (active) and 91.3% (active).

For the origin of these results see PubChem BioAssay (NCI).
